For 10 compounds, growth results are on record in PubChem BioAssay (NCI).

Holding throughout (assay): NCI-60 one-dose screen, 48 h (100 = growth as untreated, 0 = no growth, -100 = all killed)
What all share (details): 10 µM unless noted

The test system of assay [1] is RPMI-8226 leukemia.
The test system of assay [2] is OVCAR-8 ovarian.
Assay [3] deals with OVCAR-5 ovarian.
For assay [4], the system named is OVCAR-4 ovarian.
Assay [5] concerns SK-OV-3 ovarian.
In assay [6] the test system is OVCAR-3 ovarian.
For assay [7], the system named is HS 578T breast.
Assay [8] relates to NCI/ADR-RES ovarian.
Assay [9] deals with T-47D breast.
Assay [10] has as its system MDA-MB-435 melanoma.
The subject of assay [11] is SW-620 colon.
Assay [12] has as its system MCF7 breast.
Assay [13] concerns HCT-116 colon.
For assay [14], the system named is KM12 colon.
Assay [15] concerns IGROV1 ovarian.
The test system of assay [16] is BT-549 breast.
For assay [17], the system named is HCC-2998 colon.

This is part of a sample that, as a whole, favours compounds with a hit. Of some 83,000 tested, about 20% had one in any assay.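 Growth was measured after 48 h exposure to one concentration of compound in 96-well plates. Values under 10 count as active.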 Unmarked numbers belong to inactive results. Calls of active or inactive are those of the source.

Consider `O=C(O)C(=O)O`, for which the growth was 94.4% in assay [1]; 75.8% in assay [2]; 56.8% in [3]; 99.8% in assay [4]; 95.7% in assay [5]; 114% in assay [6]. For the same compound, the growth in assay [7] was 100%; in assay [8], -36.5% (active); in assay [9], 94.4%; in assay [10], 96.4%; in assay [11] it was 112%; in [12] it was 98.4%. The values for the growth in assay [13] and in [14] were 101% and 102%, respectively.

Take `CCN(CC)c1ccc(N=Nc2cc(Cl)ccc2Cl)c(NC(=O)CCC(=O)O)c1`: the growth in assay [1] was 97.6%; in assay [2], 89.2%; in assay [3], 92.5%; in [5], 97.5%; in assay [15], 92.2%; in assay [6], 96.8%. The growth in assay [7] is 95.1%; in assay [9], 90.2%; in assay [16], 120%; in assay [10], 115%; in [11] it was 105%; in assay [12] it was 93.2%. The figures for the growth in [13], in assay [17] and in assay [14] were 99.7%, 107% and 101%, respectively.

With `CC1=NN(c2ccccc2Cl)C(=O)/C1=C\c1cn(S(=O)(=O)c2ccc(C)cc2)c2ccccc12`, the growth was 113% in assay [1]; 108% in [2]; 88.1% in assay [3]; 103% in [4]; 105% in [5]; 110% in assay [6]. Moreover, the growth in assay [7] was 116%; in assay [9], 91.5%; in assay [16], 112%; in [10] it was 105%; in assay [11] it was 98.4%; in assay [12], 113%. Besides, the figures for the growth in [13], in assay [17] and in assay [14] were 88.2%, 88.5% and 109%, respectively.

Regarding `CC(NC(=O)C(C)Oc1ccc(Cl)cc1Cl)C(=O)O` (stereo unspecified), the growth in assay [1] was 125%; in [2], 107%; in assay [3], 95.7%; in [5], 102%; in assay [15] it was 84.8%; in [8] it was 96.7%. The growth is 108% in assay [9]; 108% in [16]; 104% in [10]; 105% in assay [11]; 99.1% in [12]; 89.6% in assay [13]. Further, the results for the growth in assay [17] and in assay [14] were 94.4% and 109%, respectively.

On to `CCCCCCCCCCC[C@@H](C[C@H]1OC(=O)[C@H]1CCCCCC)OC(=O)[C@@H](CC(C)C)NC=O`, for which the growth in [1] is 0.857% (active); in [2] it was 62.9%; in assay [3] it was 94.4%; in assay [5], 88.1%; in assay [15], 60.3%; in assay [6] it was 69%. In addition, the growth is 53.6% in assay [7]; 37.5% in assay [8]; 76.5% in [9]; 31.6% in assay [16]; 69% in assay [10]; 77.6% in assay [11]. The growth in assay [13] was 34%; in assay [17], 55.1%; in assay [14] it was 53%.

For `CCC[C@H](N[C@@H](C)C(=O)N1[C@H](C(=O)O)C[C@@H]2CCCC[C@@H]21)C(=O)OCC`, the growth in assay [1] is 109%; in assay [2], 102%; in assay [3], 88.9%; in assay [5] it was 113%; in assay [15] it was 108%; in assay [6] it was 104%. Besides, the growth in assay [7] was 98%; in assay [8], 98.5%; in assay [9], 124%; in assay [16], 113%; in assay [10], 112%; in [11], 114%. For the same compound, the figures for the growth in [13], in [17] and in assay [14] were 106%, 103% and 104%, respectively.

With `CN1CCCC1c1cccnc1` (stereo unspecified), the growth was 70.7% in assay [1]; 111% in [2]; -6.38% (active) in assay [3]; 104% in [4]; 116% in assay [5]; 117% in assay [6]. In addition, the growth is 112% in assay [7]; -37% (active) in assay [8]; 110% in [9]; 119% in assay [10]; 108% in [11]; 97.1% in assay [12]. Also, the growth in assay [13] and in assay [14] was 104% in each case.

As to `C=C(C)[C@H]1CC/C(C)=C/CC[C@]2(C)O[C@H]2CC/C(C=O)=C\C1O` (stereo partly specified), the growth was -17.5% (active) in [1]; 107% in assay [2]; 101% in assay [3]; 109% in assay [4]; 102% in assay [5]; 124% in [6]. The growth was 114% in assay [7]; 109% in [8]; 102% in assay [9]; 120% in [10]; 108% in assay [11]; 97.2% in assay [12]. In addition, the growth in assay [13] is 105%; in assay [17], 111%; in assay [14], 114%.

Consider `CO[C@H]1/C=C/O[C@@]2(C)Oc3c(C)c(O)c4c(O)c(c(/C=N/N5C(C)CN(Cc6ccccc6)CC5C)c(O)c4c3C2=O)NC(=O)/C(C)=C\C=C\[C@H](C)[C@H](O)[C@@H](C)[C@@H](O)[C@@H](C)[C@H](OC(C)=O)[C@@H]1C` (stereo partly specified), for which the growth in assay [1] was 83.5%; in assay [2], 75.6%; in assay [3] it was 99.1%; in [4], 89.8%; in assay [5], 116%; in [7], 84.6%. Further, the growth in [8] was -20.3% (active); in assay [9] it was 81.4%; in assay [16], 125%; in assay [10], 86.6%; in assay [11] it was 80.1%; in [12], 44.6%. Also, the growth was 37.9% in assay [13] and 52.6% in assay [14].

With `O=[P@@]1(c2ccccc2)O[C@H](COCc2ccccc2)[C@@H](OCc2ccccc2)[C@H](OCc2ccccc2)[C@H]1NCc1ccccc1`, the growth in assay [1] was 5.97% (active); in assay [2] it was 23.7%; in assay [3], 11.8%; in [5] it was 41.7%; in assay [6] it was 18.6%; in assay [7], 49.9%. The growth in [8] was 12.5%; in assay [9] it was 15.9%; in assay [16] it was 4.37% (active); in assay [10], 9.72% (active); in assay [11], 21.6%; in assay [12] it was 9.59% (active). The growth is 8.21% (active) in [13], 38.8% in assay [17] and 15.3% in [14].
